Measurements taken from PubChem BioAssay (NCATS).
Results filed as inconclusive are left out. Activity calls are given as the source filed them. Calls follow the shape of the dose curve; as a rule, active = well fitted cell-killing curve with a large enough effect; inconclusive = small, poorly fitted or top-dose-only effect, or effect the other way; inactive = no such curve, though single readings can be large or run the other way.

test: Cell Viability - LYMP2-004 (AID 966); conditions: LYMP2-004 lymphoblastoid cell viability, qHTS; series mostly up to 92.2 µM; activity change, negative = cytotoxicity: at the top concentration; also: nearly all actives have a fitted effect of over 65% in size;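 as to activity change, negative = cytotoxicity: plate controls were DMSO only for no effect and tetraoctylammonium bromide control for full effect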
Excerpt: NIH Chemical Genomics Center [NCGC]
NIH Molecular Libraries Screening Centers Network [MLSCN]
National Institutes of Environmental Health Sciences [NIEHS]
National Toxicology Program [NTP]
We have developed a 1536-well cell-based assay for quantitative high throughput screening (qHTS) against a number of cell lines to determine in vitro cytotoxicity of small molecules. This particular assay uses a human lymphoblastoid cell line (LYMP2-004) purchased from Coriell Institute for Medical Research.
NCGC Assay Protocol Summary:
The CellTiter-Glo luminescent cell viability assay (Promega) is a homogeneous method to measure the number of viable cells in culture. The end point readout of this assay is based on quantitation of intracellular ATP, an indicator of metabolic activity, using the luciferase reaction. Luciferase catalyzes the oxidation of beetle Luciferin to oxyluciferin and light in the presence of ATP. The luminescent signal is proportional to amount of ATP present.
Using the CellTiter-Glo luminescent cell viability assay, the amount of cellular ATP was measured in the lymphoblastoid cell line with complete culture medium following compound treatment for 24 hours. The assay was performed in opaque white Kalypsys 1536-well plates. In the screen, tetraoctylammonium bromide was used as positive control. Library compounds were measured for their ability to cause acute toxicity in the cell line, as reflected by a decrease in intracellular ATP levels, in a concentration-dependent manner. […] AC50 values were determined from concentration-response data modeled with the standard Hill equation.
qHTS protocol for CellTiter Glo lymphoblastoid cellular assay
[Step] [Parameter] [Value] [Description]
1. Reagent; 5 uL; 2500 lymphoblastoid cells/well
2. Time; 5 hr; 37 C incubation
4. Controls; 23 nL; Tetraoctylammonium bromide 6.4pM to 92 uM
5. Time; 24 hr; 37 C incubation
6. Reagent; 5 uL; CellTiter Glo reagent
7. Time; 30 min; Room Temperature
8. Detection; Luminescence; Viewlux plate reader
Keywords: cell viability, cytotoxicity, lymphoblastoid cell line, luminescence, NTPHTS, NTPHTS_NCGC, NIEHS, DSSTox, MLSMR, MLSCN, NIH Roadmap, qHTS, NCGC
Potency is read from the fitted curve at half-maximal effect.

With `CCCCC1C(=O)N(c2ccccc2)N(c2ccccc2)C1=O` as the compound, how does the “activity change, negative = cytotoxicity” value read?
The value was 3.84% (inactive).

For `O=c1[nH]cnc2c1ncn2[C@H]1CC[C@@H](CO)O1`, which “activity change, negative = cytotoxicity” value is on record?
The value was 11% (inactive).

Which “activity change, negative = cytotoxicity” value does the source give for `CN(C)CCC(c1ccccc1)c1ccccn1` (stereo not drawn) here?
Its value is 7.51% (inactive).

Which Potency does the source give for `CC1=C(/C=C/C(C)=C/C=C/C(C)=C/C(=O)Nc2ccc(O)cc2)C(C)(C)CCC1` here?
The Potency was 39.8 µM (active).

For `O=C(O)c1cc(O)c2c(c1)C(=O)c1cccc(O)c1C2=O`, which “activity change, negative = cytotoxicity” value is on record?
The value was 1.11% (inactive).

Which “activity change, negative = cytotoxicity” value does the source give for `CCn1cc(C(=O)O)c(=O)c2ccc(C)nc21` here?
Its value is 29.7% (inactive).

For `O=C1NC(=O)C(c2ccccc2)(c2ccccc2)N1`, which “activity change, negative = cytotoxicity” value is on record?
The value was 3.7% (inactive).

For `O=C(O)Cc1cccc2ccccc12`, which “activity change, negative = cytotoxicity” value is on record?
Its value is -7.58% (inactive).

With `O=c1cc(-c2ccc(O)cc2)oc2cc(O)cc(O)c12` as the compound, how does the “activity change, negative = cytotoxicity” value read?
The value was -21.7% (inactive).

With `CC(=O)c1ccc(S(=O)(=O)NC(=O)NC2CCCCC2)cc1` as the compound, how does the “activity change, negative = cytotoxicity” value read?
Its value is -8.83% (inactive).

For `CCCNC(=O)NS(=O)(=O)c1ccc(Cl)cc1`, which “activity change, negative = cytotoxicity” value is on record?
Its value is 21.7% (inactive).

For `O=c1c(O)c(-c2ccc(O)cc2)oc2cc(O)cc(O)c12`, which “activity change, negative = cytotoxicity” value is on record?
Its value is -35.5% (inactive).

With `O=c1c(-c2ccc(O)cc2)coc2cc(O)ccc12` as the compound, how does the “activity change, negative = cytotoxicity” value read?
The value was -2.99% (inactive).
